Experimental findings from PubChem BioAssay (NCATS) are described below.

Test [1] addresses Peroxisome proliferator-activated receptor delta (Homo sapiens) (UniProt Q03181). Nature of the test: qHTS assay for small molecule agonists of peroxisome proliferator-activated receptor delta signaling (AID 588534; calls by dose curve;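 further: 0% = DMSO basal wells and 100% = positive control agonist at 10 µM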). To be noted: HEK293T PPARdelta-UAS-bla, beta-lactamase ratio, 18 h; series mostly up to 76.7 µM. The procedure, abridged:
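Reporter cells were plated and held 5 hrs at 37 C before compounds were added. After 18 hrs at 37 C, CCF4 dye was loaded for 2 hrs at RT and fluorescence measured.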

For test [2], the target named is Peroxisome proliferator-activated receptor gamma (Homo sapiens) (UniProt P37231). Put plainly: qHTS assay for small molecule agonists of peroxisome proliferator-activated receptor gamma signaling (AID 588536; active means well fitted curve in the direction sought with a large enough effect in the signal ratio, with a control signal flat, not every such curve was filed as active; the % refers to the signal ratio;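 further: 0% = DMSO basal wells and 100% = rosiglitazone at 2 µM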). The settings on record: HEK293 PPARg-UAS-bla, beta-lactamase ratio, 16 h, percent of rosiglitazone response, DMSO as zero; series mostly up to 76.7 µM. The procedure, abridged: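 Ratiometric blue/green fluorescence (405 nm excitation; 460 and 530 nm emission) from CCF4-loaded HEK293 reporter cells serves as signal. Exposure to test compounds lasts 16 h at 37 C in medium containing 1% charcoal/dextran-treated serum.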

The target of test [3] is Vitamin D3 receptor (Homo sapiens) (UniProt P11473). Put plainly: qHTS assay for small molecule antagonists of vitamin D receptor signaling (AID 588541; calls by dose curve;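 further: receptor activated by calcitriol during compound treatment; on the % scale 0 is the no-effect control and ±100 the full control effect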). To be noted: HEK293T VDR-UAS-bla, beta-lactamase ratio, antagonist mode; series mostly up to 76.7 µM. Put shortly:
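VDR-UAS-bla HEK293T cells in 2% charcoal-stripped FBS were stimulated with 1-alpha,25-dihydroxyvitamin D3 (3 nM final) plus compound for 16 h at 37 C. The beta-lactamase CCF4 readout was normalized to 50 nM agonist and DMSO, and Hill fits gave IC50.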

A short description of test [4]: qHTS assay for small molecule agonists of retinoid X receptor alpha signaling (AID 588544; calls by dose curve). To be noted: HEK293T RXRa-UAS-bla, beta-lactamase reporter, 18 h; 530 nm emission.
In test [5] the target is Retinoic acid receptor RXR-alpha (Homo sapiens) (UniProt P19793). Described as above. The settings on record: HEK293T RXRa-UAS-bla, beta-lactamase reporter, 18 h; series mostly up to 76.7 µM.
Test [6] in a line: qHTS assay for small molecule antagonists of retinoid X receptor alpha signaling (AID 588546; active means well fitted inhibition curve with a large enough effect in the signal ratio, with a control signal flat, not every such curve was filed as active; the % refers to the signal ratio;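 further: cells stimulated with 9-cis-retinoic acid as agonist; on the % scale 0 is the no-effect control and ±100 the full control effect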). The settings on record: HEK293T RXRa-UAS-bla, beta-lactamase ratio, antagonist mode; measured here: W530 green channel, cytotoxicity proxy. The procedure, abridged:
(§1)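 Beta-lactamase reporter inhibition, read as CCF4 fluorescence ratio (ex 405, em 460/530 nm) after 2 h at RT. HEK293T UAS-bla cells, 2500/well, were stimulated with 9-cis-RA at 500 or 100 nM final alongside test compound for 18 h at 37 C.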

Test [7] has as its target Retinoic acid receptor RXR-alpha (Homo sapiens) (UniProt P19793). The description is as above. To be noted: HEK293T RXRa-UAS-bla, beta-lactamase ratio, antagonist mode. The procedure, abridged: as §1
Test [8] deals with Voltage-gated inwardly rectifying potassium channel KCNH2 (Homo sapiens) (UniProt Q12809). Put plainly: qHTS Assay for Small Molecule Inhibitors of the Human hERG Channel Activity (AID 588834).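 Further: top concentration of the series differs between compounds; on the % scale 0 is the no-effect control and ±100 the full control effect; lower thallium flux fluorescence means stronger hERG block; nearly all actives have a fitted effect of over 50% in size.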 To be noted: U2OS BacMam hERG, FluxOR thallium flux fluorescence; series mostly up to 46.1 µM. The procedure, abridged: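 Concentration-response qHTS measuring drop in thallium-sensitive dye signal. U2OS cells carrying BacMam hERG; compound exposure ~10 min, then stimulation buffer and 2 min read at 1 sec intervals.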

Test [9] has as its target Luciferin 4-monooxygenase (Photinus pyralis) (UniProt P08659). Put plainly: Biochemical firefly luciferase enzyme assay for NPC (AID 624030).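 Further: purified P. pyralis luciferase at 10 nM with luciferin and ATP substrate; 0% = DMSO and -100% = full luciferase inhibition by PTC124 control; nearly all actives have a fitted effect of over 70% in size.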 To be noted: purified P. pyralis luciferase, luminescence, 5 min; series mostly up to 58.6 µM. Put shortly:
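Purified P. pyralis luciferase at 10 nM in 50 mM Tris Acetate (final), luminescence read within 5 minutes of enzyme addition to compounds. Activity normalised to PTC124 versus DMSO; concentration-response curves classed by r2, magnitude and activity.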

The nature of test [10]: S16 Schwann cell viability assay (CellTiter-Glo assay) (AID 624031).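 Further: cellular ATP luminescence as a viability measure; plate controls were DMSO-treated cells for no effect and cell-free wells for full effect; nearly all actives have a fitted effect of over 70% in size.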 To be noted: S16 rat Schwann cells viability, 24 h; series mostly up to 57.5 µM. Put shortly:
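Untransfected S16 rat Schwann cells; compound 24 h, 37 °C/5% CO2; CellTiter-Glo ATP luminescence. % activity vs no-cell wells and DMSO controls (0%); concentration-effect curves classed by r2, response magnitude, activity.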

A short description of test [11]: S16 Schwann cell PMP22 intronic element firefly luciferase assay (AID 624032). Further: nearly all actives have a fitted effect of over 30% in size. Further: potency means the concentration at half of the fitted maximal effect. To be noted: S16 rat Schwann cells, PMP22 element FLuc, 24 h; series mostly up to 57.5 µM. The procedure, abridged: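 Rat S16 Schwann cells stably carrying firefly luciferase driven by a PMP22 intronic element, in 10% FBS, treated 24 h at 37 C. ONE-Glo luminescence normalized to PTC124 control and DMSO (0%); curves classed by r2, magnitude and activity.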

The target in test [12] is Glutaminase kidney isoform, mitochondrial (Homo sapiens) (UniProt O94925). Nature of the test: qHTS for Inhibitors of Glutaminase (GLS): LOPAC Validation (AID 624146).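 Further: glutamate product detected by oxidase and peroxidase coupled Amplex red fluorescence gain; on the % scale 0 is the no-effect control and ±100 the full control effect; nearly all actives have a fitted effect of over 60% in size.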 The settings on record: glutaminase enzyme activity inhibition; series mostly up to 46.1 µM. Put shortly:
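hKGA in 45 mM KH2PO4 (pH 8.2), 0.02% Tween-20 with compound, then 1mM L-Glutamine (stock as added) plus glutamate oxidase/HRP/Amplex red coupling mix. Fluorescence read initially and after 30 min at RT; signal change reflects glutamate formation.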

A short description of test [13]: qHTS assay for small molecule antagonists of peroxisome proliferator-activated receptor delta signaling (AID 588535; active means well fitted inhibition curve with a large enough effect in the signal ratio, with a control signal flat, not every such curve was filed as active; the % refers to the signal ratio;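 on max response: cells co-treated with a PPAR-delta agonist as stimulator during compound exposure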). The settings on record: HEK293T PPARd-UAS-bla, beta-lactamase FRET ratio, 18 h; 460 nm channel. Put shortly: (§2)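 Cells were seeded at 4000 per well in assay medium containing 2% charcoal/dextran FBS and held 5 hrs at 37 C. Compounds were then added for 18 hrs. CCF4 substrate was applied for 2 hrs at room temperature before fluorescence reading.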

In test [14] the target is Peroxisome proliferator-activated receptor delta (Homo sapiens) (UniProt Q03181). The description is as above. To be noted: HEK293T PPARd-UAS-bla, beta-lactamase FRET ratio, 18 h; series mostly up to 76.7 µM. Put shortly: as §2
Test [15] has as its target Peroxisome proliferator-activated receptor gamma (Homo sapiens) (UniProt P37231). Put plainly: qHTS assay for small molecule antagonists of peroxisome proliferator-activated receptor gamma signaling (AID 588537; active means well fitted inhibition curve with a large enough effect in the signal ratio, with a control signal flat, not every such curve was filed as active; the % refers to the signal ratio;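 further: reporter cells co-stimulated with 50 nM rosiglitazone agonist during compound treatment; % of control where 0% means no effect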). To be noted: HEK293 PPARg-UAS-bla, beta-lactamase ratio, antagonist mode; series mostly up to 76.8 µM. Put shortly: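 Step one: plate 3000 HEK293 UAS-bla cells per well in medium with 1% stripped serum and hold 6-6.5 h at 37 C. Step two: add compound and 50 nM agonist for 16 h. Step three: CCF4 loading, fluorescence read.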

The target in test [16] is Thyroid hormone receptor beta (Homo sapiens) (UniProt P10828). Nature of the test: qHTS assay for small molecule agonists of thyroid hormone receptor beta signaling (AID 588545; calls by dose curve;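 further: 0% = DMSO only and 100% = 10 nM T3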). To be noted: TR-UAS-bla GripTite HEK 293, beta-lactamase ratio, agonist mode, 18 h, percent of T3 response, DMSO as zero; series mostly up to 76.7 µM. Put shortly: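 TR-UAS-bla GripTite HEK 293 cells (2500/well, medium with 2% charcoal/dextran FBS) were treated in agonist mode for 18 h at 37 C, titrated. Beta-lactamase was read by CCF4 ratio after 2 h; normalized to 10 nM T3 (100%) and DMSO, Hill-fitted for EC50 and efficacy.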

Test [17] shares this target. Nature of the test: qHTS assay for small molecule antagonists of thyroid hormone receptor beta signaling (AID 588547; active means well fitted inhibition curve with a large enough effect in the signal ratio, with a control signal flat, not every such curve was filed as active; the % refers to the signal ratio;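 further: cells stimulated with 0.4 nM T3 agonist during compound exposure; on the % scale 0 is the no-effect control and ±100 the full control effect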). To be noted: TR-UAS-bla HEK293, beta-lactamase ratio, antagonist mode, 18 h. Put shortly: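 TR-UAS-bla GripTite HEK293 cells in 2% charcoal/dextran FBS medium; compounds 0.59 nM to 92 uM with T3 at 0.4nM final, 18 h at 37 C. Beta-lactamase read by CCF4 fluorescence (460/530 nm); Hill fits gave IC50 and efficacy.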

The nature of test [18]: S16 Schwann cell PMP22 intronic element beta-lactamase assay (AID 624044; calls by dose curve;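 further: 0% = DMSO and -100% = potassium clavulanate positive control; nearly all actives have a fitted effect of over 15% in size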). The settings on record: S16 rat Schwann cells, PMP22 element beta-lactamase FRET, 24 h; series mostly up to 38.3 µM. The procedure, abridged:
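Rat S16 Schwann cells with beta-Lac driven by a PMP22 intronic element, compound-treated 24 h at 37 °C. LiveBLAzer FRET B/G read: 460 nm normalized to potassium clavulanate vs DMSO; 535 nm FRET as viability; concentration-effect curves classified.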

Several values for one entry are separate records, joined by “and”; a condition that tells them apart may be missing. Identical values can stand only once. Records with an inconclusive call do not appear. Activity calls are given as the source filed them. Unless noted, the call rests on the fitted dose curve; in most records, active means well fitted curve in the direction sought with a large enough effect; inconclusive means small, poorly fitted or top-dose-only effect, or another doubt; inactive means no such curve, though single readings can be large; an effect the other way counts as inactive or inconclusive.

Chain of Vitamin D3 receptor (Homo sapiens) (P11473 whole entry, looked up): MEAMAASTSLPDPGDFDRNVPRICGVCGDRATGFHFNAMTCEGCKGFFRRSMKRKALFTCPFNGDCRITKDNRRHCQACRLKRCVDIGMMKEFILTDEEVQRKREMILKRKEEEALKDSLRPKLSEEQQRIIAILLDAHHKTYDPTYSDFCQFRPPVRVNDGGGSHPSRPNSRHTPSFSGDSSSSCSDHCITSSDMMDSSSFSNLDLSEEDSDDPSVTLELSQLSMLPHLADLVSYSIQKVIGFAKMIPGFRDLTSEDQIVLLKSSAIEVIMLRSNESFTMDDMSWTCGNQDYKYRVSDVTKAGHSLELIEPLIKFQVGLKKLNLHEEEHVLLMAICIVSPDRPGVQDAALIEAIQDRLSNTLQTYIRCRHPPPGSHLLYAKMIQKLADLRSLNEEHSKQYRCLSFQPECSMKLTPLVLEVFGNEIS
Chain of Peroxisome proliferator-activated receptor gamma (Homo sapiens) (P37231 whole entry, looked up): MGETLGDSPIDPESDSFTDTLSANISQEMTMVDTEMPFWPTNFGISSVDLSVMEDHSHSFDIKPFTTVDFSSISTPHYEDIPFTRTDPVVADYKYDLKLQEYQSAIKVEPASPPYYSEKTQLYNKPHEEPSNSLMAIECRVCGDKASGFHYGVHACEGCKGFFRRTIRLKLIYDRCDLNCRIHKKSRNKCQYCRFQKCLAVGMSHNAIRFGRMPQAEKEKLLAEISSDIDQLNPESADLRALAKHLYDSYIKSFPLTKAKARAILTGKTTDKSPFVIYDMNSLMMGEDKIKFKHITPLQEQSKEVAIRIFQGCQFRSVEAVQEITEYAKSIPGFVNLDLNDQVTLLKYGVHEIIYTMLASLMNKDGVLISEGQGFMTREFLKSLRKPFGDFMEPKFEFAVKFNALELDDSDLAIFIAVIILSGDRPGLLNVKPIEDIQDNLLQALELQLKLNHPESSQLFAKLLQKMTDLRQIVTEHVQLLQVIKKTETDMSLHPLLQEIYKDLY
Chain of Voltage-gated inwardly rectifying potassium channel KCNH2 (Homo sapiens) (Q12809 whole entry, looked up): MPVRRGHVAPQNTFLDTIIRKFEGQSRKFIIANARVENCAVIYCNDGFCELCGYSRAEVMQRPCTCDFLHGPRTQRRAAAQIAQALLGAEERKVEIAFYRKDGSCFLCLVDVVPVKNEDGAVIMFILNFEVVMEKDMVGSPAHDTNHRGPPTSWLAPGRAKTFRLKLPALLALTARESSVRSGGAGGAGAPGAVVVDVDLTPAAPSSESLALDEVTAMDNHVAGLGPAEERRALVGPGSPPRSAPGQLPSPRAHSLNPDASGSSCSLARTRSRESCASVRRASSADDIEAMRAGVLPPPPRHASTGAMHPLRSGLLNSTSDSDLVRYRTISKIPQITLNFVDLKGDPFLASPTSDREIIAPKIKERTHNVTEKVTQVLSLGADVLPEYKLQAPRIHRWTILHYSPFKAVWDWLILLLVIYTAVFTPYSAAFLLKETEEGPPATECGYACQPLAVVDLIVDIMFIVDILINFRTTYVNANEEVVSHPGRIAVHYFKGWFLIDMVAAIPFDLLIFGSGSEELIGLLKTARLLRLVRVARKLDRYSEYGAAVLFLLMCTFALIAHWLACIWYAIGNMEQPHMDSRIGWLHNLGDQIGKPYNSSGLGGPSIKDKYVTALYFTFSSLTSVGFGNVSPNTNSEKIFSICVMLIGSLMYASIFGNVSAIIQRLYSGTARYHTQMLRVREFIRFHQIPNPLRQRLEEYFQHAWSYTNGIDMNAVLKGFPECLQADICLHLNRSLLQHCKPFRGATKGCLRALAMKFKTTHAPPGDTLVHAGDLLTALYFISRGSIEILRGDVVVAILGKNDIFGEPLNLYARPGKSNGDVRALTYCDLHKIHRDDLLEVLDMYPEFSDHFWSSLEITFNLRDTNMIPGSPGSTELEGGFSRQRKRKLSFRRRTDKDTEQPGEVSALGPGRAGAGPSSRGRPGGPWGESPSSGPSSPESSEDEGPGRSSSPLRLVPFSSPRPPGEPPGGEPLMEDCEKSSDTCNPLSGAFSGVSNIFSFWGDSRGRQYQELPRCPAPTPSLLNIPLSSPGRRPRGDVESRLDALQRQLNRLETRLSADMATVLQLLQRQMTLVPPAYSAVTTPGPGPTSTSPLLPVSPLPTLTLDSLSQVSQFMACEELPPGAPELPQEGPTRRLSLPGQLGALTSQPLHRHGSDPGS
Chain of Luciferin 4-monooxygenase (Photinus pyralis) (P08659 whole entry, looked up): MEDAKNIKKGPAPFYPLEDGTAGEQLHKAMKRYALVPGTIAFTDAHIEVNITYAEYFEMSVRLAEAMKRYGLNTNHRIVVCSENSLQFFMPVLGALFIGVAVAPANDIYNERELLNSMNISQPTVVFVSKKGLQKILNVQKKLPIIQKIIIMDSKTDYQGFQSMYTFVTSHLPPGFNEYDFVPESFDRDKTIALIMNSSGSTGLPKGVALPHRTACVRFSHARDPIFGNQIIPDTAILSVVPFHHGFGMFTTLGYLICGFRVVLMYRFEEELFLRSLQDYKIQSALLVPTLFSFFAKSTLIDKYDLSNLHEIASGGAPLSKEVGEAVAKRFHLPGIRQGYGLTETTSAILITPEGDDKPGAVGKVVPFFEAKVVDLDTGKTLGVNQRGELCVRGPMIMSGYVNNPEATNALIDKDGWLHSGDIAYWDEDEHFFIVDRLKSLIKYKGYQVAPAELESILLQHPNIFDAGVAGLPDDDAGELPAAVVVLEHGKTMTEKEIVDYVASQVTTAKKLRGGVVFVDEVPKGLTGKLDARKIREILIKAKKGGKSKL
Chain of Peroxisome proliferator-activated receptor delta (Homo sapiens) (Q03181 whole entry, looked up): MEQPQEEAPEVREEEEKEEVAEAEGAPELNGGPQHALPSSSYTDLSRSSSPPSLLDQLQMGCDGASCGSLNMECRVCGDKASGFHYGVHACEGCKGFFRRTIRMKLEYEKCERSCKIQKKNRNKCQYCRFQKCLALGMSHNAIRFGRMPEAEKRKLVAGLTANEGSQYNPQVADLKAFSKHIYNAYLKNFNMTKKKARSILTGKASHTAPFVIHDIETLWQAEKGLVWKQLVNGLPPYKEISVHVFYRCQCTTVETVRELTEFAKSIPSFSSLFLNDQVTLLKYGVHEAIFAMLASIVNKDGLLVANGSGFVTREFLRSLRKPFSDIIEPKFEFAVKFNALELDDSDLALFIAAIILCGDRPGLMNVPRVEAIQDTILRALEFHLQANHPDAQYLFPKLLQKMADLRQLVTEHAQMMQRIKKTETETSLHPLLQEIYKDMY
Chain of Retinoic acid receptor RXR-alpha (Homo sapiens) (P19793 whole entry, looked up): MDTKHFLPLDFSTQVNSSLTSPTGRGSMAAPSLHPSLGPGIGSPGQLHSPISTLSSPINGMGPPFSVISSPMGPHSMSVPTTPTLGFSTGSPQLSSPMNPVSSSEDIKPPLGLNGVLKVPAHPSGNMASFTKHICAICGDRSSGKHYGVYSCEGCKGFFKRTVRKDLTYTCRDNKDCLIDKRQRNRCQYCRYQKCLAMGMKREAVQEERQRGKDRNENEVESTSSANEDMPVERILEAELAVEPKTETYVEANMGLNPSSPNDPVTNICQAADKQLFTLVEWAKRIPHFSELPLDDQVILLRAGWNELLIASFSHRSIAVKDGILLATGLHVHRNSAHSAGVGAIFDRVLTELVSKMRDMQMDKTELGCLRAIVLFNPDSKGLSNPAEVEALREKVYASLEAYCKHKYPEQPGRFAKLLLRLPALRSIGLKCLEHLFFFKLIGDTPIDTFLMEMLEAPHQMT
Chain of Thyroid hormone receptor beta (Homo sapiens) (P10828 whole entry, looked up): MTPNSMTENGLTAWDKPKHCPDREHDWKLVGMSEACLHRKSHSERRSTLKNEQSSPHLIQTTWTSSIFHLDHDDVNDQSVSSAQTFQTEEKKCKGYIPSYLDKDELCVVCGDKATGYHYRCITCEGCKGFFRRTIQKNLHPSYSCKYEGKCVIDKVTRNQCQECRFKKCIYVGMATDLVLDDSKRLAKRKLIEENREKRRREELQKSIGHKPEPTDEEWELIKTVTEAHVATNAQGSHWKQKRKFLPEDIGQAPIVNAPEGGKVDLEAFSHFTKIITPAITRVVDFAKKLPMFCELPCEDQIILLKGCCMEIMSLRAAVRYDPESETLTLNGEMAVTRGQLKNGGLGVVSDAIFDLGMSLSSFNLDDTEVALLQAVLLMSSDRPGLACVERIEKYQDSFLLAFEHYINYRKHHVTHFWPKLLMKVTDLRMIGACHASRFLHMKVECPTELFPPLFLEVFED
Chain of Glutaminase kidney isoform, mitochondrial (Homo sapiens) (O94925 whole entry, looked up, canonical isoform): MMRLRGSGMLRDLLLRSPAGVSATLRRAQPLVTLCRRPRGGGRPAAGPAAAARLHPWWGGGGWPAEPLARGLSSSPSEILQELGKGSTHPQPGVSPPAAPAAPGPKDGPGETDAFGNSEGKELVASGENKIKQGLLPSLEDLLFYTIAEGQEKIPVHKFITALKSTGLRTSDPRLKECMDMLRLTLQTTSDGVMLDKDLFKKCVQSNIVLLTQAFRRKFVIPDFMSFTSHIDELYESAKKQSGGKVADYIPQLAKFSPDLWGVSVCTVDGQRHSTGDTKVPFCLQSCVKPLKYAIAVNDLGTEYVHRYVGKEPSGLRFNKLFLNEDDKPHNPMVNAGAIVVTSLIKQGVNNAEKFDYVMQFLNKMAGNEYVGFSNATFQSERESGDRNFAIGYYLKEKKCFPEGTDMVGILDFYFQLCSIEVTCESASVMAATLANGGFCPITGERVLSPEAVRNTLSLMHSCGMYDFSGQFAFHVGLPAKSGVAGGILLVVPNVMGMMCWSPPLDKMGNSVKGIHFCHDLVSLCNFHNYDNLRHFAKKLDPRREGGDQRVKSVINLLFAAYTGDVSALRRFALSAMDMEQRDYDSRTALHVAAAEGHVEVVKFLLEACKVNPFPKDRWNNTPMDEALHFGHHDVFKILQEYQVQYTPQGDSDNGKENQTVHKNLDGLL

For the compound `CCCN(CCC)S(=O)(=O)c1ccc(C(=O)O)cc1`, the result in [1] was inactive.

Turning to `NCC(O)c1ccc(O)cc1` (stereo not given), the outcome in [2] and in test [3] was inactive. Also, the values for the max response in test [4], in test [6] and in test [7] were 14.7%, 5.99% and 1.76% (inactive), respectively. In addition, the Potency entry in [5], in test [8], in [9], in test [10] and in [12] was “inactive” throughout. In test [11], the Potency is 16.1 µM (active).

Consider `Oc1cccc2cccnc12`, for which the result in [1], in test [14], in test [2], in [3] and in test [16] was inactive. Moreover, the max response in test [13] is -10.4% and -24.8%; in test [6] it was 12%; in test [7], -19.8% (inactive). Further, the Potency entry in test [15], in test [8], in test [9] and in test [11] was “inactive” in each case. Moreover, the activity change % (negative = inhibition) in [17] was -18.8% (inactive) and -22.1% (inactive).

As for `C=C1C[C@@H]2[C@H](CC[C@]3(C)C(=O)CC[C@@H]23)[C@@]2(C)C=CC(=O)C=C12`, the Potency entry in test [8] is “inactive”.

Take `NC(=Nc1ccccc1)Nc1ccccc1`: the result in test [1] was inactive. Besides, the Potency result in [9] and in test [18] was “inactive” in each case.

For the compound `CCC1C(=O)OCC1Cc1cncn1C` (stereo not given), the Potency result in test [8] is “inactive”.

On to `N[C@@H]1C[C@H]1c1ccccc1`, for which the Potency result in test [8] was “inactive”.

With `CC(C)(C)CC(C)(C)c1ccc(O)cc1`, the result in test [1], in test [14] and in test [3] was inactive. The max response in [13] is -1.27%; in test [4], -53.5%. Moreover, the Potency result in test [5], in [8], in test [9], in [10], in [11] and in test [18] was “inactive” throughout.

As to `Cc1ccnc2c1NC(=O)c1cccnc1N2C1CC1`, the result in [1] was inactive.

On to `CS(=O)(=O)OCCCCOS(C)(=O)=O`, for which, in [1], the result was inactive.

Turning to `Nc1ccncc1`, the result in [1], in test [14], in [3] and in [16] was inactive. In addition, the max response in test [13] was -23%; in test [4] it was -10.7%; in test [6] it was -5.09%; in [7] it was -7.1% (inactive). The Potency result in [5], in test [8], in test [9], in [10], in [11] and in [12] was “inactive” in each case.

`Nc1ncn([C@@H]2O[C@H](CO)[C@@H](O)[C@H]2O)c(=O)n1`: the result in test [1] was inactive.

As to `C=CCN1CC[C@]23c4c5ccc(O)c4O[C@H]2C(=O)CC[C@@]3(O)[C@H]1C5`, the Potency result in test [8] was “inactive”.
